According to PubChem BioAssay (Tox21):
Inconclusive results are not listed. The source made the active and inactive calls. Unless noted, the call rests on the fitted dose curve.

Tests used:
[1] = Nuclear factor erythroid 2-related factor 2/antioxidant responsive element (Nrf2/ARE) small molecule agonists: qHTS cell viability counter screen in human keratinocytes (AID 1919968; active means well fitted curve in the direction sought with a large enough effect in the repeat runs; an effect the other way counts as inactive or inconclusive; further: nearly all actives have a fitted effect of over 55% in size)
Procedure, shortened: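 Cells of the KeratinoSens line were plated at 1,500 per well and left for 5 h before compound transfer from DMSO stocks. After a 23 h incubation (37 C, 5% CO2), CellTiter-Fluor was added. Signal was taken as fluorescence intensity 1 h later.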

[2] = Nuclear factor erythroid 2-related factor 2/antioxidant responsive element (Nrf2/ARE) small molecule agonists: luciferase reporter gene qHTS assay in human keratinocytes (AID 1919969); further: nearly all actives have a fitted effect of over 35% in size
[3] = molecular target: Gonadotropin-releasing hormone receptor (Homo sapiens) (UniProt P30968); assay: Human gonadotropin-releasing hormone receptor (GnRHR) small molecule agonists, calcium flux assay in GnRHR-HEK293 cells (AID 1920063); further: nearly all actives have a fitted effect of over 35% in size
Procedure, shortened: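 Compounds dissolved in DMSO are pin-transferred onto dye-loaded GnRHR-HEK293 cells, which were seeded 18 h before at 37 C/5% CO2. Calcium signal is read as fluorescence intensity at 1 s intervals for 3 min.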

[4] = molecular target: KiSS-1 receptor (Homo sapiens) (UniProt Q969F8); assay: Human kisspeptin (KISS1R) small molecule agonists, calcium flux assay in KISS1R-HEK293 cells (AID 1920064; active means well fitted curve in the direction sought with a large enough effect in the repeat runs; an effect the other way counts as inactive or inconclusive)
Procedure, shortened: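 Cell line: HEK293, stable human KISS1R. Dye loading 1 h at 37 C after 18 h culture. Read: kinetic fluorescence, 480/540 nm, 3 min at 1 s intervals.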

[5] = G protein-coupled receptor (GPCR) small molecule agonists, calcium flux assay: HEK293 wild type cell line counter screen (AID 1920065)
Procedure, shortened: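 Tox21 10K compounds, 15 concentrations each in triplicate, pin-transferred in DMSO onto dye-loaded cells; kinetic read at 480/540 nm for 3 min, 1 s intervals.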

[6] = p53 small molecule agonists, cell-based qHTS assay with human liver microsomes: qHTS cell viability counter screen (AID 1963579); further: nearly all actives have a fitted effect of over 45% in size
Procedure, shortened: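 After the 460/530 nm beta-lactamase read, CellTiter-Glo was added to the same wells and luminescence measured after 30 min at room temperature, giving viability of p53RE-bla cells treated 16 h with compounds plus microsomes and NADPH.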

[7] = p53 small molecule agonists, cell-based qHTS assay with rat liver microsomes: qHTS cell viability counter screen (AID 1963580); further: nearly all actives have a fitted effect of over 45% in size
Procedure, shortened: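 Counter screen for cytotoxicity under metabolic activation: rat liver microsomes and NADPH, 0.5 mg/mL final each, added with compounds to p53RE-bla HCT-116 cells; 16 h at 37 C, then ATP luminescence read.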

[8] = p53 small molecule agonists, cell-based qHTS assay: qHTS cell viability counter screen (AID 1963581); further: nearly all actives have a fitted effect of over 45% in size
Procedure, shortened: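 ATP content measured by luminescence in HCT-116 p53RE-bla cells treated 16 h at 37 C, same wells as the reporter screen.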

[9] = molecular target: Muscarinic acetylcholine receptor M1 (Homo sapiens) (UniProt P11229); assay: Cholinergic receptor muscarinic 1 (CHRM1) small molecule antagonists, cell-based qHTS assay (AID 1963588); further: nearly all actives have a fitted effect of over 40% in size
Procedure, shortened: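 Compounds were tested at 15 concentrations in three independent runs. Dye-loaded CHRM1-CHO cells were exposed 5 min at room temperature before stimulation by acetylcholine added at 50nM. Intracellular calcium was read kinetically on FDSS for 3 min.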

[10] = molecular target: Muscarinic acetylcholine receptor M1 (Homo sapiens) (UniProt P11229); assay: Cholinergic receptor muscarinic 1 (CHRM1) small molecule agonists, cell-based qHTS assay (AID 1963589); further: nearly all actives have a fitted effect of over 35% in size
Procedure, shortened: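 Homogeneous fluorescence calcium flux, agonist mode. Human M1-expressing CHO cells; compound dosed at 15 concentrations, three independent runs; signal sampled every 1 sec.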

[11] = cAMP Responsive Elements (CRE) small molecule antagonists, cell-based qHTS assay (AID 1963591; active means well fitted inhibition curve with a large enough effect in the signal ratio in the repeat runs, not every such curve was filed as active; the % refers to the signal ratio)
Procedure, shortened: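 First, CRE-bla HEK293T cells settled 18 h at 37 C. Next, compound and 0.25 uM final NKH477 were applied for 3 h. Last, LiveBLAzer B/G substrate was loaded for 2 h at room temperature.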

[12] = molecular target: D(2) dopamine receptor (Homo sapiens) (UniProt P14416); assay: Dopamine D2 receptor (DRD2) small molecule agonists, cell-based qHTS assay (AID 1963594); further: nearly all actives have a fitted effect of over 35% in size
Procedure, shortened: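 HEK293 cells stably expressing DRD2 were cultured 24 h at 37 C, then given Ro20-1724 (0.1 mM final) and compounds for 10 min at room temperature. NKH477 (200nM) was then added for 30 min. cAMP was read by HTRF.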

[13] = molecular target: 5-hydroxytryptamine receptor 2A (Homo sapiens) (UniProt P28223); assay: 5-hydroxytryptamine receptor 2A (HTR2A) small molecule agonists, cell-based qHTS assay (AID 1963587); further: nearly all actives have a fitted effect of over 30% in size
Procedure, shortened: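 HTR2A-CHO cells, plated 18 h at 37 C/5% CO2, dye-loaded 1 h at 37 C; compounds in DMSO added by pin tool (agonist mode). Intracellular calcium flux read as kinetic fluorescence on FDSS over 2 min at 1 s intervals.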

[14] = cAMP Responsive Elements (CRE) small molecule agonists, cell-based qHTS assay (AID 1963590)
Procedure, shortened: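 HEK 293T cells stably bearing CRE-bla were plated at 2,000 cells per well and rested 18 h. Compounds, positive controls or DMSO were added for 3 h at 37 C. LiveBLAzer B/G substrate was then loaded for 2 h at room temperature.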

[15] = molecular target: Beta-2 adrenergic receptor (Homo sapiens) (UniProt P07550); assay: Adrenergic beta2 receptor (ADRB2) small molecule antagonists, cell-based qHTS assay (AID 1963592); further: series mostly up to about 92 µM; nearly all actives have a fitted effect of over 50% in size
Procedure, shortened: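 Assay format: CHO-ADRB2 cells, 18-20hr seeding at 37C/5% CO2, then compound plus 1nM isoproterenol agonist mix for 0.5hr RT. Homogeneous time-resolved fluorescence cAMP detection after 1hr, expressed as 665/615 nm ratio.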

[16] = molecular target: 5-hydroxytryptamine receptor 2A (Homo sapiens) (UniProt P28223); assay: 5-hydroxytryptamine receptor 2A (HTR2A) small molecule antagonists, cell-based qHTS assay (AID 1963586); further: nearly all actives have a fitted effect of over 45% in size
Procedure, shortened: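 CHO cells stably expressing human HTR2A were plated for 18 h at 37 C, then loaded with calcium dye for 1 h. Compounds were preincubated 5 min at room temperature before DOI (4 nM solution) was added. Kinetic fluorescence was read for 3 min.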

[17] = molecular target: D(2) dopamine receptor (Homo sapiens) (UniProt P14416); assay: Dopamine D2 receptor (DRD2) small molecule antagonists, cell-based qHTS assay (AID 1963595; active means well fitted inhibition curve with a large enough effect in the signal ratio in the repeat runs, with a control signal flat; the % refers to the signal ratio)
Procedure, shortened: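 HEK293 cells stably expressing DRD2, preincubated with 0.1 mM Ro20-1724 and compounds 10 min, were stimulated with 200 nM NKH477 plus 12 nM quinpirole for 30 min at room temperature; cAMP measured by HTRF (665/620 nm).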

[18] = p53 small molecule agonists, cell-based qHTS assay (AID 1963582; active means well fitted activation curve with a large enough effect in the signal ratio in the repeat runs, not every such curve was filed as active; the % refers to the signal ratio)
Procedure, shortened: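 16 h compound exposure (37 C) of p53 response element–bla cells, preceded by 5 h recovery at 37 C/5% CO2; read-out via LiveBLAzer B/G FRET substrate, 2 h RT, fluorescence intensity.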

[19] = molecular target: Beta-2 adrenergic receptor (Homo sapiens) (UniProt P07550); assay: Adrenergic beta2 receptor (ADRB2) small molecule agonists, cell-based qHTS assay (AID 1963593);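 further: CHO cells stably overexpressing human ADRB2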
Procedure, shortened: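 CHO cells stably over-expressing ADRB2 were plated overnight at 37C, then dosed with compounds plus a stimulation mix containing 100uM IBMX and 25uM Ro-20-1724 for 0.5hr at room temperature. cAMP was measured by HTRF competition, 1hr.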

Measured: Potency

Chain of Gonadotropin-releasing hormone receptor (Homo sapiens) (P30968 whole entry, looked up): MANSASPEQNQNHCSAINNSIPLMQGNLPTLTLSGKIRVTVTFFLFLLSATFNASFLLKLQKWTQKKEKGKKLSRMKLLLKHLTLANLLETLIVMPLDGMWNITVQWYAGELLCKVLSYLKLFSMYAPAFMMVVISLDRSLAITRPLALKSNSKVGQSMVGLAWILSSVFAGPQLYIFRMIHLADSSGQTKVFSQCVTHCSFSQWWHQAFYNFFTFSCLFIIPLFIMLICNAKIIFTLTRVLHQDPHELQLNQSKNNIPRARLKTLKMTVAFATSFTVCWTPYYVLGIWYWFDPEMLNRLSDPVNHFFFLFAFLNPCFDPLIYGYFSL
Chain of Beta-2 adrenergic receptor (Homo sapiens) (P07550 whole entry, looked up): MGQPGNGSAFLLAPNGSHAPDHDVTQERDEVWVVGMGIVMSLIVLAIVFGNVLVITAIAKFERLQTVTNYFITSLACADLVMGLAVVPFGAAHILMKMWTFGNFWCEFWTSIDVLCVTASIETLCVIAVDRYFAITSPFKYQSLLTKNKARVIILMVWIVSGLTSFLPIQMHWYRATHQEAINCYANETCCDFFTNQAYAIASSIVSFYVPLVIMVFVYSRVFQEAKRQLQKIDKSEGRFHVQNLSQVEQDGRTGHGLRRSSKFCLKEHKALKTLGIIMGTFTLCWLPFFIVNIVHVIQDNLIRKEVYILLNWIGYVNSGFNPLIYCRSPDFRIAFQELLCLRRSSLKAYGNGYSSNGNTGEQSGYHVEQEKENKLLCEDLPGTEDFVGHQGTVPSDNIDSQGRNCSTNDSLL
Chain of KiSS-1 receptor (Homo sapiens) (Q969F8 whole entry, looked up): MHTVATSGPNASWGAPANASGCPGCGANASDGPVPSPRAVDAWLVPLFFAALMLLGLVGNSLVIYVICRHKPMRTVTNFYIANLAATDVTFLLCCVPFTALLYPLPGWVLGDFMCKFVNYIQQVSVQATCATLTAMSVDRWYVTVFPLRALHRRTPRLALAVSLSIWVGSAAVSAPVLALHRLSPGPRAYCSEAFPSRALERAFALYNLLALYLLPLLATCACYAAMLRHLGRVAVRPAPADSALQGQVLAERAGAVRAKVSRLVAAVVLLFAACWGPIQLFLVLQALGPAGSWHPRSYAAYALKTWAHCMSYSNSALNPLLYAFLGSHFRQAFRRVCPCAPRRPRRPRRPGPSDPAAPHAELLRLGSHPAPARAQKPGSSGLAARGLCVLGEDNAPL
Chain of Muscarinic acetylcholine receptor M1 (Homo sapiens) (P11229 whole entry, looked up): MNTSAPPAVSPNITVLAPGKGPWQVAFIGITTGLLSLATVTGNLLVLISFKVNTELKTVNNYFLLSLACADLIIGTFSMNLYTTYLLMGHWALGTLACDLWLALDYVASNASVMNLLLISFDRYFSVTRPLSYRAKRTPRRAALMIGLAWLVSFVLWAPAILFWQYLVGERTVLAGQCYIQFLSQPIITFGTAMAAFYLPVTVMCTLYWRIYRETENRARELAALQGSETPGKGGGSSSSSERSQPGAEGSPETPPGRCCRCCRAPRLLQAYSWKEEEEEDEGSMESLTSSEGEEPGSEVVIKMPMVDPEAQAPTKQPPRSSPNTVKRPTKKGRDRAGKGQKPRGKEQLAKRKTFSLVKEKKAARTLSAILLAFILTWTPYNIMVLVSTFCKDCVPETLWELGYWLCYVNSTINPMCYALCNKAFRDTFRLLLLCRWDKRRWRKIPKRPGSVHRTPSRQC
Chain of D(2) dopamine receptor (Homo sapiens) (P14416 whole entry, looked up): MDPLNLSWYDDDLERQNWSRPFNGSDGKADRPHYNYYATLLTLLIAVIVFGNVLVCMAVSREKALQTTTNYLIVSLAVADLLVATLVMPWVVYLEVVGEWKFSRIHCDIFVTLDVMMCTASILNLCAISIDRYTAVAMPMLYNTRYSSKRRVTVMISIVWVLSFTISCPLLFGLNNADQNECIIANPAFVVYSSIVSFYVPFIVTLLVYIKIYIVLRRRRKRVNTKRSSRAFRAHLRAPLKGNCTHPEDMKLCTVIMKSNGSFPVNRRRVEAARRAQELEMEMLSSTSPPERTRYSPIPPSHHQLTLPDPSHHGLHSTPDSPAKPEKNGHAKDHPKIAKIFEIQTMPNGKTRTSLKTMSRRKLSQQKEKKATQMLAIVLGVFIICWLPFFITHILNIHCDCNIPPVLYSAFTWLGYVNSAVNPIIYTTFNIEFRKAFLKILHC
Chain of 5-hydroxytryptamine receptor 2A (Homo sapiens) (P28223 whole entry, looked up): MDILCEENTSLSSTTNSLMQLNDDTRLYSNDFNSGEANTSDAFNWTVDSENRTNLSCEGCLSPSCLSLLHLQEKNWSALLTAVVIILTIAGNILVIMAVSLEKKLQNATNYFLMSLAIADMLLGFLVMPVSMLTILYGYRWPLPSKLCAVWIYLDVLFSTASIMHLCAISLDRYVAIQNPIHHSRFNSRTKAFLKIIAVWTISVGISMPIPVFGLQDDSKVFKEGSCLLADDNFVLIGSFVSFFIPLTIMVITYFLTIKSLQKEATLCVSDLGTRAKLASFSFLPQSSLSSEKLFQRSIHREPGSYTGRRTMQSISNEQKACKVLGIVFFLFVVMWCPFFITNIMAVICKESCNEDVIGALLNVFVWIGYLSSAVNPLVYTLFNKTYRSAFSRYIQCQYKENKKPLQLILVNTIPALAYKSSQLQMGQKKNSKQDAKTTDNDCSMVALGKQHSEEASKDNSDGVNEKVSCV

COP(=S)(NC(C)C)Oc1ccc(C)cc1[N+](=O)[O-] (stereo not drawn)
not listed: [13] | [14] | [15] | [16] | [17] | [18] | [19]
inactive: all other assays above

Cc1ccc(S(=O)(=O)N[C@@H](CCCCN)C(=O)CCl)cc1
not listed: [16] | [17] | [18] | [19]
inactive: all other assays above

CC(C)=CC1C(C(=O)OC(C#N)c2cccc(Oc3ccccc3)c2)C1(C)C (stereo not drawn)
not listed: [6] | [14] | [18] | [19]
inactive: all other assays above

CNC(=O)Oc1cc(C)c(SC)c(C)c1
not listed: [6] | [13] | [14] | [16] | [19]
inactive: all other assays above

Oc1ccc2c3c1O[C@H]1[C@@H](O)C=C[C@H]4[C@@H](C2)NCC[C@@]341
not listed: [6] | [16]
inactive: all other assays above
